# Data reported in publication PMC11062922 (Nature Chemical Biology, 2023).
# Like-named read-outs stand apart in the source and are kept apart here.
# How the values were obtained:
# ACVR1B = settings: read-out: apparent Kd, n = 1
# AURKB = settings: read-out: apparent Kd, n = 1
# [1] = compound concentrations:100 nM and 1000 nM (sheet 'Lestaurtinib' of Supplementary Table 1),run:Lestaurtinib_02339_R1,Plate:MR001
# [2] = compound concentrations:100 nM and 1000 nM (sheet 'Lestaurtinib' of Supplementary Table 1),run:Lestaurtinib_02364_R2,Plate:MR002
# [3] = compound concentrations:100 nM and 1000 nM (sheet 'Lestaurtinib' of Supplementary Table 1),run:Lestaurtinib_02364_R3,Plate:MR002
# [4] = compound concentrations:100 nM and 1000 nM (sheet 'Lestaurtinib' of Supplementary Table 1),run:Lestaurtinib_02367_R2,Plate:MR003
# [5] = compound concentrations:100 nM and 1000 nM (sheet 'Lestaurtinib' of Supplementary Table 1),run:Lestaurtinib_02381_R1,Plate:MR004
# [6] = compound concentrations:100 nM and 1000 nM (sheet 'Lestaurtinib' of Supplementary Table 1),run:Lestaurtinib_02437_R3,Plate:MR007
substance,measurement,setting,value
Lestaurtinib,potency estimated from few doses,ACVR1B; [1],730 nM
same,potency estimated from few doses,ACVR1B; [2],951 nM
same,potency estimated from few doses,ACVR1B; [3],661 nM
same,potency estimated from few doses,"ACVR1B; compound concentrations:100 nM and 1000 nM (sheet 'Lestaurtinib' of Supplementary Table 1),run:Lestaurtinib_02367_R1,Plate:MR003",671 nM
same,potency estimated from few doses,ACVR1B; [4],684 nM
same,potency estimated from few doses,"ACVR1B; compound concentrations:100 nM and 1000 nM (sheet 'Lestaurtinib' of Supplementary Table 1),run:Lestaurtinib_02367_R3,Plate:MR003",783 nM
same,potency estimated from few doses,ACVR1B; [5],694 nM
same,potency estimated from few doses,"ACVR1B; compound concentrations:100 nM and 1000 nM (sheet 'Lestaurtinib' of Supplementary Table 1),run:Lestaurtinib_02381_R3,Plate:MR004",515 nM
same,potency estimated from few doses,"ACVR1B; compound concentrations:100 nM and 1000 nM (sheet 'Lestaurtinib' of Supplementary Table 1),run:Lestaurtinib_02422_R2,Plate:MR006",951 nM
same,potency estimated from few doses,"ACVR1B; compound concentrations:100 nM and 1000 nM (sheet 'Lestaurtinib' of Supplementary Table 1),run:Lestaurtinib_02437_R1,Plate:MR007",592 nM
same,potency estimated from few doses,ACVR1B; [6],740 nM
same,potency estimated from few doses,"ACVR1B; compound concentrations:100 nM and 1000 nM (sheet 'Lestaurtinib' of Supplementary Table 1),run:Lestaurtinib_02438_R1,Plate:MR008",415 nM
same,potency estimated from few doses,"ACVR1B; compound concentrations:100 nM and 1000 nM (sheet 'Lestaurtinib' of Supplementary Table 1),run:Lestaurtinib_02443_R2,Plate:MR009",855 nM
same,potency estimated from few doses,"ACVR1B; compound concentrations:100 nM and 1000 nM (sheet 'Lestaurtinib' of Supplementary Table 1),run:Lestaurtinib_02443_R3,Plate:MR009",487 nM
same,potency estimated from few doses,"ACVR1B; compound concentrations:100 nM and 1000 nM (sheet 'Lestaurtinib' of Supplementary Table 1),run:Lestaurtinib_02473_R1,Plate:MR010",479 nM
same,potency estimated from few doses,"ACVR1B; compound concentrations:100 nM and 1000 nM (sheet 'Lestaurtinib' of Supplementary Table 1),run:Lestaurtinib_02473_R2,Plate:MR010",674 nM
same,potency estimated from few doses,"ACVR1B; compound concentrations:100 nM and 1000 nM (sheet 'Lestaurtinib' of Supplementary Table 1),run:Lestaurtinib_02482_R1,Plate:MR011",665 nM
same,potency estimated from few doses,"ACVR1B; compound concentrations:100 nM and 1000 nM (sheet 'Lestaurtinib' of Supplementary Table 1),run:Lestaurtinib_02487_R1,Plate:MR012",741 nM
same,potency estimated from few doses,"ACVR1B; compound concentrations:100 nM and 1000 nM (sheet 'Lestaurtinib' of Supplementary Table 1),run:Lestaurtinib_02487_R2,Plate:MR012",754 nM
same,potency estimated from few doses,"ACVR1B; compound concentrations:100 nM and 1000 nM (sheet 'Lestaurtinib' of Supplementary Table 1),run:Lestaurtinib_02487_R3,Plate:MR012",549 nM
same,potency estimated from few doses,"ACVR1B; compound concentrations:100 nM and 1000 nM (sheet 'Lestaurtinib' of Supplementary Table 1),run:Lestaurtinib_02496_R2,Plate:MR013",776 nM
same,potency estimated from few doses,"ACVR1B; compound concentrations:100 nM and 1000 nM (sheet 'Lestaurtinib' of Supplementary Table 1),run:Lestaurtinib_02496_R3,Plate:MR013",965 nM
same,potency estimated from few doses,"ACVR1B; compound concentrations:100 nM and 1000 nM (sheet 'Lestaurtinib' of Supplementary Table 1),run:Lestaurtinib_02566_R1,Plate:MR014",386 nM
same,potency estimated from few doses,"ACVR1B; compound concentrations:100 nM and 1000 nM (sheet 'Lestaurtinib' of Supplementary Table 1),run:Lestaurtinib_02566_R3,Plate:MR014",479 nM
same,potency estimated from few doses,"ACVR1B; compound concentrations:100 nM and 1000 nM (sheet 'Lestaurtinib' of Supplementary Table 1),run:Lestaurtinib_02577_R3,Plate:MR016",422 nM
same,potency estimated from few doses,"ACVR1B; compound concentrations:100 nM and 1000 nM (sheet 'Lestaurtinib' of Supplementary Table 1),run:Lestaurtinib_02584_R1,Plate:MR017",545 nM
same,potency estimated from few doses,"ACVR1B; compound concentrations:100 nM and 1000 nM (sheet 'Lestaurtinib' of Supplementary Table 1),run:Lestaurtinib_02584_R2,Plate:MR017",970 nM
same,potency estimated from few doses,"ACVR1B; compound concentrations:100 nM and 1000 nM (sheet 'Lestaurtinib' of Supplementary Table 1),run:Lestaurtinib_02584_R3,Plate:MR017",748 nM
same,potency estimated from few doses,"ACVR1B; compound concentrations:100 nM and 1000 nM (sheet 'Lestaurtinib' of Supplementary Table 1),run:Lestaurtinib_02601_R1,Plate:MR018",559 nM
same,potency estimated from few doses,"ACVR1B; compound concentrations:100 nM and 1000 nM (sheet 'Lestaurtinib' of Supplementary Table 1),run:Lestaurtinib_02601_R3,Plate:MR018",707 nM
same,potency estimated from few doses,"ACVR1B; compound concentrations:100 nM and 1000 nM (sheet 'Lestaurtinib' of Supplementary Table 1),run:Lestaurtinib_02606_R1,Plate:MR019",628 nM
same,potency estimated from few doses,"ACVR1B; compound concentrations:100 nM and 1000 nM (sheet 'Lestaurtinib' of Supplementary Table 1),run:Lestaurtinib_02606_R3,Plate:MR019",836 nM
same,potency estimated from few doses,"ACVR1B; compound concentrations:100 nM and 1000 nM (sheet 'Lestaurtinib' of Supplementary Table 1),run:Lestaurtinib_02624_R1,Plate:MR020",613 nM
same,potency estimated from few doses,"ACVR1B; compound concentrations:100 nM and 1000 nM (sheet 'Lestaurtinib' of Supplementary Table 1),run:Lestaurtinib_02624_R3,Plate:MR020",724 nM
same,potency estimated from few doses,"ACVR1B; compound concentrations:100 nM and 1000 nM (sheet 'Lestaurtinib' of Supplementary Table 1),run:Lestaurtinib_02724_R1,Plate:MR021",624 nM
same,potency estimated from few doses,"ACVR1B; compound concentrations:100 nM and 1000 nM (sheet 'Lestaurtinib' of Supplementary Table 1),run:Lestaurtinib_02724_R2,Plate:MR021",755 nM
same,potency estimated from few doses,"ACVR1B; compound concentrations:100 nM and 1000 nM (sheet 'Lestaurtinib' of Supplementary Table 1),run:Lestaurtinib_02741_R3,Plate:MR023",712 nM
same,potency estimated from few doses,"ACVR1B; compound concentrations:100 nM and 1000 nM (sheet 'Lestaurtinib' of Supplementary Table 1),run:Lestaurtinib_02748_R1,Plate:MR024",417 nM
same,potency estimated from few doses,"ACVR1B; compound concentrations:100 nM and 1000 nM (sheet 'Lestaurtinib' of Supplementary Table 1),run:Lestaurtinib_02748_R2,Plate:MR024",745 nM
same,potency estimated from few doses,"ACVR1B; compound concentrations:100 nM and 1000 nM (sheet 'Lestaurtinib' of Supplementary Table 1),run:Lestaurtinib_02752_R3,Plate:MR025",724 nM
same,potency estimated from few doses,"ACVR1B; compound concentrations:100 nM and 1000 nM (sheet 'Lestaurtinib' of Supplementary Table 1),run:Lestaurtinib_02765_R1,Plate:MR026",811 nM
same,potency estimated from few doses,"ACVR1B; compound concentrations:100 nM and 1000 nM (sheet 'Lestaurtinib' of Supplementary Table 1),run:Lestaurtinib_02765_R2,Plate:MR026",488 nM
same,potency estimated from few doses,"ACVR1B; compound concentrations:100 nM and 1000 nM (sheet 'Lestaurtinib' of Supplementary Table 1),run:Lestaurtinib_02766_R3,Plate:MR027",495 nM
same,potency estimated from few doses,"ACVR1B; compound concentrations:100 nM and 1000 nM (sheet 'Lestaurtinib' of Supplementary Table 1),run:Lestaurtinib_02768_R2,Plate:MR028",577 nM
same,potency estimated from few doses,"ACVR1B; compound concentrations:100 nM and 1000 nM (sheet 'Lestaurtinib' of Supplementary Table 1),run:Lestaurtinib_02768_R3,Plate:MR028",533 nM
same,potency estimated from few doses,"ACVR1B; compound concentrations:100 nM and 1000 nM (sheet 'Lestaurtinib' of Supplementary Table 1),run:Lestaurtinib_02795_R1,Plate:MR022",857 nM
same,potency estimated from few doses,"ACVR1B; compound concentrations:100 nM and 1000 nM (sheet 'Lestaurtinib' of Supplementary Table 1),run:Lestaurtinib_02795_R2,Plate:MR022",563 nM
same,potency estimated from few doses,"ACVR1B; compound concentrations:100 nM and 1000 nM (sheet 'Lestaurtinib' of Supplementary Table 1),run:Lestaurtinib_02795_R3,Plate:MR022",806 nM
same,potency estimated from few doses,"ACVR1B; compound concentrations:100 nM and 1000 nM (sheet 'Lestaurtinib' of Supplementary Table 1),run:Lestaurtinib_02802_R1,Plate:MR029",480 nM
same,potency estimated from few doses,"ACVR1B; compound concentrations:100 nM and 1000 nM (sheet 'Lestaurtinib' of Supplementary Table 1),run:Lestaurtinib_02802_R2,Plate:MR029",584 nM
same,potency estimated from few doses,"ACVR1B; compound concentrations:100 nM and 1000 nM (sheet 'Lestaurtinib' of Supplementary Table 1),run:Lestaurtinib_02802_R3,Plate:MR029",656 nM
same,potency estimated from few doses,"ACVR1B; compound concentrations:100 nM and 1000 nM (sheet 'Lestaurtinib' of Supplementary Table 1),run:Lestaurtinib_02896_R1,Plate:MR030",549 nM
same,potency estimated from few doses,"ACVR1B; compound concentrations:100 nM and 1000 nM (sheet 'Lestaurtinib' of Supplementary Table 1),run:Lestaurtinib_02896_R3,Plate:MR030",494 nM
same,potency estimated from few doses,"ACVR1B; compound concentrations:100 nM and 1000 nM (sheet 'Lestaurtinib' of Supplementary Table 1),run:Lestaurtinib_03172_R1,Plate:MR031",377 nM
same,potency estimated from few doses,"ACVR1B; compound concentrations:100 nM and 1000 nM (sheet 'Lestaurtinib' of Supplementary Table 1),run:Lestaurtinib_03172_R2,Plate:MR031",568 nM
same,potency estimated from few doses,"ACVR1B; compound concentrations:100 nM and 1000 nM (sheet 'Lestaurtinib' of Supplementary Table 1),run:Lestaurtinib_03172_R3,Plate:MR031",598 nM
same,potency estimated from few doses,"ACVR1B; compound concentrations:100 nM and 1000 nM (sheet 'Lestaurtinib' of Supplementary Table 1),run:Lestaurtinib_03252_R2,Plate:MR032",547 nM
same,potency estimated from few doses,"ACVR1B; compound concentrations:100 nM and 1000 nM (sheet 'Lestaurtinib' of Supplementary Table 1),run:Lestaurtinib_03260_R2,Plate:MR033",551 nM
same,potency estimated from few doses,"ACVR1B; compound concentrations:100 nM and 1000 nM (sheet 'Lestaurtinib' of Supplementary Table 1),run:Lestaurtinib_03260_R3,Plate:MR033",778 nM
same,potency estimated from few doses,AURKB; [1],261 nM
same,potency estimated from few doses,"AURKB; compound concentrations:100 nM and 1000 nM (sheet 'Lestaurtinib' of Supplementary Table 1),run:Lestaurtinib_02339_R2,Plate:MR001",143 nM
same,potency estimated from few doses,"AURKB; compound concentrations:100 nM and 1000 nM (sheet 'Lestaurtinib' of Supplementary Table 1),run:Lestaurtinib_02364_R1,Plate:MR002",260 nM
same,potency estimated from few doses,AURKB; [2],159 nM
same,potency estimated from few doses,AURKB; [3],220 nM
same,potency estimated from few doses,AURKB; [4],304 nM
same,potency estimated from few doses,AURKB; [5],278 nM
same,potency estimated from few doses,"AURKB; compound concentrations:100 nM and 1000 nM (sheet 'Lestaurtinib' of Supplementary Table 1),run:Lestaurtinib_02381_R2,Plate:MR004",232 nM
same,potency estimated from few doses,"AURKB; compound concentrations:100 nM and 1000 nM (sheet 'Lestaurtinib' of Supplementary Table 1),run:Lestaurtinib_02407_R2,Plate:MR005",132 nM
same,potency estimated from few doses,"AURKB; compound concentrations:100 nM and 1000 nM (sheet 'Lestaurtinib' of Supplementary Table 1),run:Lestaurtinib_02407_R3,Plate:MR005",268 nM
same,potency estimated from few doses,"AURKB; compound concentrations:100 nM and 1000 nM (sheet 'Lestaurtinib' of Supplementary Table 1),run:Lestaurtinib_02422_R1,Plate:MR006",157 nM
same,potency estimated from few doses,AURKB; [6],26.5 nM
same,potency estimated from few doses,"AURKB; compound concentrations:100 nM and 1000 nM (sheet 'Lestaurtinib' of Supplementary Table 1),run:Lestaurtinib_02438_R2,Plate:MR008",158 nM
